Among the data in PubChem BioAssay AID588651 (The Scripps Research Institute Molecular Screening Center, 2011) are inhibition values, retold here.

SMILES strings stand for the structures. A number with no mark means an inactive call. Active and inactive are the calls of the source. Rule as the data show it: active = inhibition above about 65%; inactive = the rest.

For the assay, the system named is Fam108b. Nature of the assay: Fam108b inhibition by ABPP, late-stage follow-up, biochemical, gel-based ABPP, recombinant soluble Fam108b, HTS hits, complex proteome (AID 588651).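 Also: Fam108b spiked into mouse brain membrane proteome.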 The note with it: FP-rhodamine labeling in proteome, at 20 µM, hits give high values.
What is called inhibition is the percentage by which the read-out fell short of the control. Regarding `O=c1cc(-c2ccc(O)c(-c3c(O)cc(O)c4c(=O)cc(-c5ccc(O)cc5)oc34)c2)oc2cc(O)cc(O)c12`, the inhibition was 95% (active).

Regarding `O=c1ccc2cc3c([nH]c4ccc(Br)cc43)oc-2c1O`, the inhibition was 10%.

`Cc1ccc(-c2csc3nc(C(C)C)oc(=O)c23)c(C)c1`: the inhibition is 90% (active).

On to `COc1ccc(-c2csc3nc(-c4ccccc4F)oc(=O)c23)cc1`, for which the inhibition was 95% (active).

For the molecule `CCCCCCCCCCCCCCCC[n+]1ccc(C=NO)cc1`, the inhibition was 0%.

Take `Cc1ccccc1NC1=C/C(=N\S(=O)(=O)c2cccs2)c2ccccc2C1=O`: the inhibition is 0%.

For the molecule `Oc1ccc(C=NNc2ccnc3cc(Cl)ccc23)c(O)c1O`, the inhibition is 20%.

Regarding `Oc1nc(Nc2cccc(Cl)c2)sc1/C=C1\C=Nc2ccccc21`, the inhibition is 80% (active).

For `Cc1[nH]c2c(C)cccc2c1CCNC(=O)c1ccc2c(c1[N+](=O)[O-])C(=O)c1ccccc1C2=O`, the inhibition is 40%.

On to `Cc1ccc(S(=O)(=O)/N=C2\C=C(Nc3cccc(C(=O)O)c3)C(=O)c3ccccc32)cc1`, for which the inhibition is 0%.

Consider `Cc1cccc(N=Cc2nc(-c3ccccc3Br)oc2O)n1`, for which the inhibition was 10%.

Turning to `Cc1[nH]c2ccccc2c1C=NNC(=O)c1cccc(S(=O)(=O)Nc2cccc(C(F)(F)F)c2)c1`, the inhibition is 60%.

As to `Cc1cc(C(C#N)c2ccc(Cl)cc2)c(Cl)cc1NC(=O)c1cc(I)cc(I)c1O` (centres undefined), the inhibition is 50%.

In the case of `COc1ccc2ccccc2c1C(O)c1nccn1C` (centres undefined), the inhibition is 0%.

Take `Oc1ccccc1-c1nc2c3ccccc3c3ccccc3c2[nH]1`: the inhibition is 0%.

As to `CCOC(=O)c1sc(NC(=O)Nc2ccc(Cl)cc2)cc1C`, the inhibition is 0%.

`O=[N+]([O-])c1ccc(NN=Cc2ccccc2O)cc1`: the inhibition is 0%.

As to `CN(C)S(=O)(=O)c1cccc(NC(=O)COC(=O)c2cc(-c3cccc(Br)c3)nc3ccccc23)c1`, the inhibition was 0%.

For `CC1CCN(S(=O)(=O)c2ccc(C(=O)Nc3ccccc3-c3nc4ccccc4[nH]3)cc2)CC1`, the inhibition was 0%.

In the case of `CCN(c1ccccc1)S(=O)(=O)c1ccc(NC(=O)c2nc(S(C)(=O)=O)ncc2Cl)cc1`, the inhibition is 0%.

For the molecule `O=C(Nc1cccc(-c2csc(Nc3ccc(Cl)cc3)n2)c1)c1cc([N+](=O)[O-])cc(C(F)(F)F)c1`, the inhibition is 65% (active).

Regarding `CCN(CC)S(=O)(=O)c1cc(NC(=O)COC(=O)c2sc3ccccc3c2Cl)ccc1C`, the inhibition was 10%.

Turning to `CCN(CC)c1ccc(C2Nc3cccc4cccc(c34)N2)c(O)c1`, the inhibition is 10%.

Consider `Cc1c(O)ccc(C=NNc2nc(-c3cccnc3)nc3ccccc23)c1O`, for which the inhibition was 85% (active).

Consider `O=C(Nc1ccc(F)cc1)Nc1ccc(N2CCCC2)c(S(=O)(=O)Nc2ccccc2Cl)c1`, for which the inhibition was 95% (active).

As for `Fc1ccc2nc(Nc3nc4cc5c(cc4s3)OCO5)sc2c1`, the inhibition was 0%.

With `COc1ccc(S(=O)(=O)/N=C2\C=C(Nc3ccc(O)cc3)C(=O)c3ccccc32)cc1`, the inhibition is 25%.

With `Cc1ccc(S(=O)(=O)N=C2C=C(Sc3ncn[nH]3)C(=O)c3ccccc32)cc1`, the inhibition is 90% (active).

On to `Cc1ccc(-n2c(O)c(/C=N/Nc3ccc(S(=O)(=O)N4CCOCC4)cc3[N+](=O)[O-])c3ccccc3c2=O)c(C)c1`, for which the inhibition is 40%.

As to `CC1(C)CC(=O)C2=C(C1)c1c(ccc3ccccc13)NC2c1cc([N+](=O)[O-])cc([N+](=O)[O-])c1O` (centres undefined), the inhibition is 50%.

`CC1=CC(=O)c2c(O)ccc(O)c2C1=O`: the inhibition was 50%.

Regarding `Cc1ccnc(N=Cc2nc(-c3ccccc3Br)oc2O)c1`, the inhibition was 7%.

For the molecule `Cc1cc(C)nc(SCc2ccc(C(=O)NN=Cc3cccc(O)c3O)cc2)n1`, the inhibition was 30%.

For `O=C(Nc1ccc(N2CCCC2)c(S(=O)(=O)Nc2cccc(C(F)(F)F)c2)c1)c1cccs1`, the inhibition was 85% (active).
